Reference: PubChem BioAssay (NCI)
About 79,000 compounds went through this panel and 15% of them were active in at least one assay; those are over-represented in the sample as a whole. The source made the active and inactive calls. Rule as the data show it: active = growth inhibition above about 70%; inactive = the rest.

How the values were obtained:
[1] = NCI Yeast Anticancer Drug Screen. Data for the rad50 strain (AID 155);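 also: 0% = growth of vehicle-only cultures of the same strain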; conditions: S. cerevisiae rad50 strain growth inhibition, hits give high values
In short: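 DNA repair mutant yeast, compound exposure, growth read-out; inhibition is taken relative to vehicle.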

[2] = NCI Yeast Anticancer Drug Screen. Data for the mec2-1 strain (AID 157); conditions: S. cerevisiae mec2-1 strain, hits give high values
In short: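 Strain: mec2-1 (DNA repair/cell cycle alteration). Compound exposure, then growth measured; inhibition expressed relative to vehicle.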

[3] = NCI Yeast Anticancer Drug Screen. Data for the sgs1 mgt1 strain (AID 161);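 also: 0% = growth of cultures given vehicle only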; conditions: S. cerevisiae sgs1 mgt1 strain, hits give high values
In short: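 Genetically altered yeast, compound exposure, growth inhibition relative to vehicle.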

[4] = NCI Yeast Anticancer Drug Screen. Data for the cln2 rad14 strain (AID 165);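 also: 0% = growth equal to vehicle treated cultures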; conditions: S. cerevisiae cln2 rad14 strain, hits give high values
In short: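 Compounds are applied to the cln2 rad14 yeast strain, and growth is then compared with that of vehicle-treated cultures to give inhibition.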

[5] = NCI Yeast Anticancer Drug Screen. Data for the bub3 strain (AID 167); conditions: S. cerevisiae bub3 mutant strain, hits give high values
In short: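 In this screen, a yeast mutant lacking normal mitotic checkpoint function is challenged with compound. Relative growth versus vehicle gives the inhibition value.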

[6] = NCI Yeast Anticancer Drug Screen. Data for the mlh1 rad18 strain (AID 175); conditions: S. cerevisiae mlh1 rad18 strain growth inhibition, hits give high values
In short: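 Read-out is yeast growth inhibition, calculated against vehicle-only controls. The compound was applied to a strain engineered with DNA damage repair alterations.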

[7] = at 5.0 µM (retest, dose inferred, filed as 0.5)
[8] = at 50.0 µM (retest, dose inferred, filed as 5.0)

Measured: growth inhibition

O=C1C(=O)c2cc(Br)cc([N+](=O)[O-])c2-c2ccc(Br)cc21
inactive: [1]; [7] 68% | [2]; [7] 52% | [4]; [7] 21% | [5]; [7] 38%
active: [1]; [8] 96% | [1]; at 50.0 µM 95.5% | [2]; [8] 96% | [2]; at 50.0 µM 98.3% | [3]; [7] 83% | [3]; [8] 93% | [3]; at 50.0 µM 97.1% | [4]; [8] 92% | [4]; at 50.0 µM 96.6% | [5]; [8] 94% | [5]; at 50.0 µM 98.3% | [6]; [7] 89% | [6]; [8] 97% | [6]; at 50.0 µM 98.4%

O=c1[nH]c2cc(Cl)ccc2nc1/C=C(\O)c1ccccn1
inactive: [1]; [7] 20% | [1]; at 50.0 µM 60% | [2]; [7] 7% | [2]; [8] 49% | [2]; at 50.0 µM 37.8% | [3]; [7] 8% | [4]; [7] 8% | [4]; [8] 64% | [4]; at 50.0 µM 34.1% | [5]; [7] 21% | [5]; [8] 27% | [5]; at 50.0 µM 44.5% | [6]; [7] -1%
active: [1]; [8] 79% | [3]; [8] 71% | [3]; at 50.0 µM 74.8% | [6]; [8] 82% | [6]; at 50.0 µM 88%

O=C(C[n+]1ccccc1Cl)c1ccc(F)cc1
inactive: [1]; [7] -3% | [1]; at 50.0 µM -8% | [2]; [7] -1% | [2]; at 50.0 µM -0.8% | [3]; [7] -1% | [3]; at 50.0 µM 11.7% | [4]; [7] -3% | [5]; [7] 4% | [5]; at 50.0 µM 1.45% | [6]; [7] -1% | [6]; at 50.0 µM -12%
active: [1]; [8] 99% | [2]; [8] 100% | [3]; [8] 99% | [4]; [8] 99% | [4]; at 50.0 µM 79.5% | [5]; [8] 99% | [6]; [8] 99%

CC(=O)OC[C@@H](OC(C)=O)[C@H](OC(C)=O)c1cnn(-c2ccccc2)n1
inactive: [1]; [7] -3% | [1]; [8] -11% | [1]; at 50.0 µM -0.85% | [2]; [7] -1% | [2]; [8] -6% | [2]; at 50.0 µM 3.15% | [3]; [7] -4% | [3]; [8] 14% | [3]; at 50.0 µM 3.25% | [4]; [7] -1% | [4]; [8] -2% | [4]; at 50.0 µM -5.7% | [5]; [7] 13% | [5]; [8] 29% | [6]; [7] 3% | [6]; [8] -3% | [6]; at 50.0 µM 12.8%
active: [5]; at 50.0 µM 71.8%

CC(=O)OC1C(OC(C)=O)C2C(C)CC3OC(=O)C(C)C3CC2(C)C1OC(C)=O (configuration not stated)
active: [1]; [8] 71% | [1]; at 50.0 µM 78.2% | [2]; [8] 82% | [2]; at 50.0 µM 77.2% | [3]; at 50.0 µM 73.6% | [5]; [8] 80% | [6]; [8] 81% | [6]; at 50.0 µM 72.7%
inactive: [1]; [7] -7% | [2]; [7] 2% | [3]; [7] -6% | [3]; [8] 69% | [4]; [7] 34% | [4]; [8] 46% | [4]; at 50.0 µM 32.4% | [5]; [7] 9% | [5]; at 50.0 µM 67% | [6]; [7] -18%

CCO/C=C1\C(=O)C=C(C)CC1c1ccc(OC)c(OC)c1OC (configuration not stated)
active: [1]; [8] 84% | [2]; [8] 81% | [3]; [8] 86% | [5]; [8] 80% | [6]; [8] 88% | [6]; at 50.0 µM 86.7%
inactive: [1]; [7] 3% | [1]; at 50.0 µM 53.1% | [2]; [7] 4% | [2]; at 50.0 µM 38% | [3]; [7] 7% | [3]; at 50.0 µM 47.6% | [4]; [7] -5% | [4]; [8] 55% | [4]; at 50.0 µM 16.6% | [5]; [7] -8% | [5]; at 50.0 µM 41.7% | [6]; [7] 4%

O=C1CC(=Nc2ccc([N+](=O)[O-])cc2)NN1c1c(Cl)cc(Cl)cc1Cl
active: [1]; at 50.0 µM 90.7% | [2]; at 50.0 µM 92% | [3]; [8] 96% | [3]; at 50.0 µM 92.7% | [4]; at 50.0 µM 89.4% | [5]; [8] 95% | [5]; at 50.0 µM 91.7% | [6]; [8] 89% | [6]; at 50.0 µM 89.5%
inactive: [1]; [7] -20% | [1]; [8] 47% | [2]; [7] -24% | [2]; [8] 69% | [3]; [7] -15% | [4]; [7] -15% | [4]; [8] 57% | [5]; [7] -24% | [6]; [7] -65%

Cc1ccc(NC(=S)N(CCC#N)C2CCCCC2)cc1C
inactive: [1]; [7] -12% | [1]; [8] -10% | [1]; at 50.0 µM 21.9% | [2]; [7] -22% | [2]; [8] -21% | [2]; at 50.0 µM -7.55% | [3]; [7] -6% | [3]; [8] 10% | [3]; at 50.0 µM 10.3% | [4]; [7] -2% | [4]; [8] 3% | [4]; at 50.0 µM 0.5% | [5]; [7] 7% | [5]; [8] 7% | [5]; at 50.0 µM 1.85% | [6]; [7] -27% | [6]; [8] -28% | [6]; at 50.0 µM 14.6%

NC(=O)C#CC#CC#CCO
inactive: [1]; [7] 11% | [1]; [8] 62% | [2]; [7] 24% | [2]; [8] 62% | [3]; [7] 18% | [4]; [7] 25% | [4]; [8] 39% | [5]; [7] 38% | [6]; [7] 19% | [6]; [8] 67%
active: [1]; at 50.0 µM 92.8% | [2]; at 50.0 µM 94.8% | [3]; [8] 78% | [3]; at 50.0 µM 94% | [4]; at 50.0 µM 91.8% | [5]; [8] 77% | [5]; at 50.0 µM 93.5% | [6]; at 50.0 µM 92.7%
